# Laboratory results from ChEMBL document CHEMBL3988442, “University of Dundee, Small-Polar-MMV Screening Library” (2021).
# Target: AMP-activated protein kinase, AMPK (Homo sapiens) (UniProt P54646+O43741+P54619+Q9UGJ0+Q9Y478+Q13131+Q9UGI9)
# Experiment: AMP-dependent Kinase enzyme assay. An in vitro enzyme assay that detects ADP turnover that is directly proportional to AMPK activity. This uses naive AMPK that is activated during the assay with MK-8722
# Type: functional
# Parameters: scale not given: direction of the effect not stated beside the values
# Conditions: 30 µM
row,Structure (SMILES),Percent Effect [%]
1,O=C(NCC1CCCO1)Nc1nnc(C(F)(F)F)s1 (centres undefined),3.01
2,Cc1nsc(C(=O)NCCc2ccccc2)n1,3.51
3,COCc1cc(NCCCSc2nnc(C)s2)ncn1,8.32
4,CC(C)c1cc(C2CCN(C(=O)Cn3cncn3)CC2)[nH]n1,29.2
5,C=Cn1cc(CN2CCC(c3ncc(Cl)cc3S(C)(=O)=O)CC2)c(C)n1,13.4
6,O=C1OCCCN1Cc1nc(-c2ccncc2)no1,-2.07
7,CN(CCO)Cc1cc(Cl)ccc1OCC(O)CN1CCCCCC1 (centres undefined),0.752
8,CCCc1nc(C)cc(N2Cc3cnn(CCO)c3C2)n1,5.18
9,O=C(NC1CCCN(Cc2c(F)cccc2F)C1)c1cc[nH]n1 (centres undefined),-4.83
10,CNC(=O)c1cccnc1NCc1ccc(Cn2ccnc2)cc1,-1.78
11,O=C(CCc1ccc(Cl)cc1)N[C@@H]1CC[C@@H](O)[C@@H]1O,14.5
12,CC(=O)Nc1ccc(CN2C[C@H]3CC[C@@H]2CN(c2ncccn2)C3)cc1,13
13,CN(Cc1ccsc1)C(=O)c1nc(N2CCCCC2)ncc1Cl,0.035
14,O=C(NCCN1CCOC1=O)c1cnc(-c2cccnc2)nc1,-1.72
15,CCOc1cc(NC(=O)N2CCC3(CCOCC3)C2)ccc1C,-0.853
16,Cc1nccn1[C@@H]1CC[C@@H](N(C)S(=O)(=O)c2cccc(F)c2)[C@H]1O,28.1
17,O=C(C1CCOC1)N1CCN(CC(F)(F)F)c2ccccc21 (centres undefined),11.6
18,Cc1noc(CCNC(=O)C2CSCN2C(=O)C2CCCC2)n1 (centres undefined),3.34
19,CN1CCC(NC(=O)c2cc(Cl)cc(Br)c2O)C1=O (centres undefined),12.7
